G9a block = blocks human histone lysine methyltransferase G9a; Q96KQ7; G9a H3K9 monomethylation, AlphaScreen, 2 h; Potency, µM (series often up to 102 µM), without a hit: top-dose activity, negative = inhibition, usual class: inhibitors; actives 8.8% (n = 350,000); AID 504332; note: % is set by controls: 0 for no effect and ±100 for the full control effect; nearly all actives have a fitted effect of over 75% in size
Target sequence (Q96KQ7 913-1193 limits assumed): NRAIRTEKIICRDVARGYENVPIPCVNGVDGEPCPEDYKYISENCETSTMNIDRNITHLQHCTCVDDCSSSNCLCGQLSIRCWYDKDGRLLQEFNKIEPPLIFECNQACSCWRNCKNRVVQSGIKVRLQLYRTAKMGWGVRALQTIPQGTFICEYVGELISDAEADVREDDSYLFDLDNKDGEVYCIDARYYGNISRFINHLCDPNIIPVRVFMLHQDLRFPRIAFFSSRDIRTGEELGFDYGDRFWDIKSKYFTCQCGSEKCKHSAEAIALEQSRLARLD
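Quantitative HTS format: methyltransferase activity on a biotin-tagged H3K9 peptide is measured by AlphaScreen, using a rabbit anti-monomethyl-H3K9 antibody with streptavidin donor and anti-IgG acceptor beads. Final levels are 20 nM enzyme, 500 nM peptide, 20 uM SAM; 2 h RT.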
Sfp inh = blocks B. subtilis Sfp PPTase activity. Q9F4F7. Biochemical Sfp PPTase activity, qHTS. Potency, µM, for the others: largest response in the series, negative = inhibition, most hits filed as inhibitors. actives 3.5% (n = 310,000);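 note: the enzyme is Sfp with the accession as filed and its product quenches rhodamine fluorescence; 0% = enzyme reaction without inhibitor and -100% = no enzyme wells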
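Fluorescence-quenching assay: 15 nM Sfp-PPTase preincubated 15 min at room temperature with compound, then 5 uM rhodamine-CoA and 12.5 uM BHQ-2-labelled YbbR peptide added. Fluorescence (ex 525/em 598 nm) read at start and after 30 min; difference gives rate.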
JMJD2A Tudor = JMJD2A Tudor domain (human) inhibition. AlphaScreen JMJD2A-Tudor / H3K4me3 peptide binding. actives 4.4% (n = 390,000). O75164. Potency, µM (titrated, usually from 114 µM), without a hit: at the highest dose activity change, negative = inhibition, hits mostly inhibitors; note: % is set by controls: 0 for no effect and ±100 for the full control effect; nearly all actives have a fitted effect of over 50% in size
HP1b chromo inh = blocks HP1-beta chromodomain binding to methylated histone tails; actives 0.56% (n = 390,000); AlphaScreen HP1-beta / biotin-H3K9me3 peptide binding; P83916; Potency, µM (titrated, usually from 114 µM), for the others: at the top dose activity change, negative = inhibition, most hits filed as inhibitors; note: nearly all actives have a fitted effect of over 70% in size
Target sequence (P83916 whole entry, looked up): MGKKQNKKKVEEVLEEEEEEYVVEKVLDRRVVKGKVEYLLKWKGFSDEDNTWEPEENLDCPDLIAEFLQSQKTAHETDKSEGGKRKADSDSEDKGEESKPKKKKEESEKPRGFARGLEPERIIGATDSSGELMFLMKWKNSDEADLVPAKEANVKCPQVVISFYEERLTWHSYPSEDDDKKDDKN
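HP1-beta protein (50 nM final) preincubated 30 min at room temperature with biotinylated H3(1-18)K9me3 peptide (50 nM) in PBS pH 7.4, 0.01% Tween-20, then compound added for 30 min. AlphaScreen streptavidin donor/nickel chelate acceptor beads (10 ug/mL final), 30 min dark, luminescence read.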
BAZ2B inh = inhibitors of human BAZ2B bromodomain; Q9UIF8; AlphaScreen BAZ2B-H3K14Ac peptide displacement; Potency, µM (highest dose often 114 µM), without a hit: top-dose activity change, negative = inhibition, most hits filed as inhibitors; actives 4.4% (n = 360,000); AID 504333; note: % is set by controls: 0 for no effect and ±100 for the full control effect; nearly all actives have a fitted effect of over 60% in size
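AlphaScreen displacement: compounds (up to 110uM) incubated 30 min at room temperature with a preformed 50 nM BAZ2B/50 nM biotinylated H3K14Ac peptide complex in PBS pH 7.4 with Tween-20. Donor and acceptor beads at 10 ug/mL final added, 20 min light-protected before reading.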
The depositor's hits bear a star; ? = inconclusive; · = not tested or not shown; [ ] = dose if it differs, or a comment. Hits are enriched below; roughly 12% of the tested compounds scored in any of these assays. Calls come from the whole dose curve; as a rule, active = well fitted curve in the direction sought with a large enough effect; inconclusive = small, poorly fitted or top-dose-only effect, or another doubt; inactive = no such curve, though single readings can be large; an effect the other way counts as inactive or inconclusive. Potency is the fitted concentration of half-maximal effect.

SMILES	G9a block	Sfp inh	JMJD2A Tudor	HP1b chromo inh	BAZ2B inh
O=C(CNC(=O)c1ccccc1F)NCCCN1CCCC1=O	2.7%[59 µM]	·	2.1%	32.2%	-0.1%
Cc1ccccc1C(=O)Nc1cccc(C(=O)N/N=C/c2ccccn2)c1	?	?	?	58.5%	6.9%
CCN(CCNC(=O)CN1CCN(Cc2ccc(Cl)cc2)C1=O)c1ccccc1	11.2µM*	-6.3%	-25.1%	-12.4%	?
CC(C)(C)NC(=O)C(c1c[nH]c2ccccc12)N(C(=O)Cn1nnc(-c2ccc(F)cc2)n1)c1cccc(O)c1 (stereo not drawn)	-21.0%[59 µM]	15.2%	28.2µM*	?	?
CN(Cc1ccccc1Cl)C(=O)CCNC(=O)c1ccco1	?	·	-6.1%	14.0%	26.7%
COc1ccc(Cl)cc1NC(=O)Cn1c(=O)n(Cc2ccco2)c(=O)c2cccnc21	-4.1%[59 µM]	·	-5.5%	59.7%	8.6%
O=C(Nc1cc(OC(=O)C(F)(F)F)c2nonc2c1OC(=O)C(F)(F)F)C(F)(F)F	·	·	-7.7%[57.1 µM]	-5.8%[57 µM]	·
CCOc1cc(/C=C(\C#N)C(=O)Nc2ccccn2)ccc1O	44.7µM*	6.4%	-23.4%	-10.8%	-24.2%
C=CCSc1nnc(NC(=O)C2=COCCO2)s1	35.5µM*	·	-12.4%	33.0%	-5.6%
CC#Cc1cc2c(cc1O)CCC1C2CCC2(C)C(O)CCC12 (stereo not drawn)	·	·	79.4µM*	?	·
Cc1ccc(S(=O)(=O)c2nc(C)oc2N2CCOCC2)cc1	·	10.6%	?	?	-18.8%
CC(=O)N1CCN(c2ccc(Oc3ccc([N+](=O)[O-])c(C(F)(F)F)c3)cc2)CC1	50.1µM*	-11.0%	?	-36.3%	?
CC(C)N(C(=O)Cn1cc(SCC(=O)Nc2ccccc2C(F)(F)F)c2ccccc21)C(C)C	-7.1%[59 µM]	·	-12.5%	49.2%	-14.0%
COc1ccc(-c2nc(-c3ccccc3)c(NC(C)(C)C)o2)cc1	·	-1.9%	·	·	·
Cc1cc(Nc2sc(C(=O)c3ccc(F)cc3)c(N)c2C(=O)Nc2ccc(F)cc2)ccc1Cl	?	·	?	-2.0%	?
O=C1C2C3C=CC(CC3)C2C(=O)N1c1ccc(Cl)cc1 (stereo not drawn)	-10.2%[0.501 µM]	18.2%	0.7%	25.5%	34.6%
Cc1cc2oc(C(=O)Nc3ccc(S(N)(=O)=O)cc3)c(C)c2cc1Cl	·	5.7%	-9.7%	37.0%	-6.2%
COCCNC(=O)C(=O)Nc1cccc(Br)c1	19.6%[59 µM]	22.9%	-4.3%	17.2%	7.7%
CC1=NC(=O)C(N=Nc2cccc(C(=O)O)c2)N1c1ccccc1 (stereo not drawn)	?	-3.7%	?	-35.8%	50.1µM*
Cc1ccc(/C(N)=N/OC(=O)CCCc2ccccc2)cc1	·	-3.0%	170.3%	198.4%	289.2%
COC(=O)c1c(NC(=O)COC(=O)c2ccc(NC(=O)CC#N)cc2)sc2c1CCCCC2	-2.0%[59 µM]	-23.8%	44.7µM*	-16.5%	44.7µM*
C=CCOc1ccccc1CN1CCCN(C)CC1	8.91µM*	-28.9%	10µM*	?	70.8µM*
NS(=O)(=O)c1ccc(CCNC(=O)c2ccc3nc(CCc4ccccc4)oc3c2)cc1	1.2%[59 µM]	·	-3.2%	24.0%[57 µM]	0.4%
COc1cc(C2c3c(oc4ccc(C)cc4c3=O)C(=O)N2Cc2ccccc2)ccc1O (stereo not drawn)	-11.3%[59 µM]	·	-13.4%	20.4%	-33.4%
O=C1CNC(=O)/C(=C/c2ccco2)N1	-42.9%	1.2%	11.5%	0.5%	-21.5%
SMILES	G9a block	Sfp inh	JMJD2A Tudor	HP1b chromo inh	BAZ2B inh
CCOC(=O)c1c(NC(=O)CCc2ccc(CC)o2)sc(C)c1C	28.2µM*	?	-6.9%	1.3%	24.9%
Nc1nc(-c2cccs2)c(NC(=O)c2ccccc2)s1	7.94µM*	-29.1%	?	-33.8%	?
COc1cccc(C2=CC(c3cccc(OC)c3OC)n3nnnc3N2)c1 (stereo not drawn)	10µM*	?	-12.3%	54.4%	-4.9%
COc1cccc(N2CCN(C(=O)C3CCN(S(=O)(=O)c4c(C)noc4C)CC3)CC2)c1	5.8%[59 µM]	·	-17.1%	50.2%	-3.6%
Cc1ccc(C2CC(=O)NC(SCc3ccccc3)=C2C#N)o1 (stereo not drawn)	?	?	?	-11.1%	31.6µM*
Cc1ccc(CNS(=O)(=O)c2ccc(F)c(F)c2)n1C	44.7µM*	4.8%	-26.2%	-20.4%	-23.8%
Cc1ccc(C=C2C(=O)c3ccccc3C2=O)o1	25.1µM*	-10.3%	?	?	39.8µM*
Cc1ccnc(NC(=S)NC(=O)c2ccco2)c1	-12.8%	?	-18.5%	30.9%	-34.7%
COC(=O)c1ccc(COc2ccc(/C=N/Nc3cccc(C(=O)O)c3)cc2)cc1	8.91µM*	4.9%	56.2µM*	?	?
CCC(C)NC(=O)CSc1ccc(NC(C)=O)cc1 (stereo not drawn)	-7.5%[12.7 µM]	21.4%	1.6%	27.4%	-3.3%
Nc1n[nH]c(N)c1N=Nc1cccc(C(F)(F)F)c1	70.8µM*	0.4%	?	-1.3%	39.8µM*
Cc1ccccc1OCCNCC(C)O (stereo not drawn)	14.1µM*	-7.8%	2.82µM*	?	56.2µM*
COc1cc(/C=N/NC(=O)c2cc(O)cc(O)c2)ccc1OC(=O)c1ccccc1	8.91µM*	-12.0%	22.4µM*	28.2µM*	11.2µM*
COc1ccc(CNS(=O)(=O)CCNC(=O)c2ccccc2)cc1	-5.8%	·	-6.8%	30.7%	6.7%
COc1ccc(-c2nc3cnc(Oc4cccc(Cl)c4)nc3n(C3CC3)c2=O)cc1	-5.3%[0.501 µM]	21.8%	·	·	·
Fc1ccc(C(c2nnnn2Cc2cccs2)N2CCN(C3CCCC3)CC2)cc1 (stereo not drawn)	-25.3%[59 µM]	4.7%	-4.8%	15.5%	?
Cc1cccc2nc(-c3ccco3)c(Nc3ccccc3)n12	?	-16.4%	?	-3.8%	39.8µM*
COC(=O)c1nnn(-c2cccc(C)c2)c1N	4.3%[59 µM]	·	-0.4%	34.9%	-16.5%
O=c1cc(CO)occ1OCc1cccc(C(F)(F)F)c1	6.0%[59 µM]	3.7%	21.1%	32.6%	8.7%
CCOC(=O)c1ccc(NC(=O)c2cccc3c(=O)c4c([nH]c23)CCCC4)cc1	?	·	-14.2%	29.2%	2.0%
O=C(O)CCn1c(SCc2cccc3ccccc23)nc2ccccc21	14.1µM*	12.4%	-15.4%	32.7%	-5.0%
Oc1cccc(NC(=S)Nc2ccccc2)c1	50.1µM*	-4.3%	-15.2%	31.5%	-7.7%
COc1cc2cc(C(c3nnnn3C3CCCC3)N3CCCCC3)c(=O)[nH]c2cc1OC (stereo not drawn)	-47.5%[12.7 µM]	5.5%	-13.5%	28.7%	-3.5%
Oc1ccc(C(=S)N2CCN(c3cccc(Cl)c3)CC2)cc1	5.01µM*	15.8µM*	56.2µM*	?	39.8µM*
N#Cc1c(NC(=O)c2cnn3cccnc23)sc2c1CCCC2	39.8µM*	44.7µM*	-6.9%	-4.9%	-15.6%
CCOC(=O)C1C(c2ccc3c(c2)OCO3)NC(=O)NC1(O)C(F)(F)F (stereo not drawn)	-3.8%[2.33 µM]	-5.1%	17.8µM*	-4.3%	12.1%
c1ccc(CNc2nc3ccccc3n3cnnc23)nc1	44.7µM*	-16.0%	-12.8%	27.3%	-10.5%

Source: PubChem (National Center for Advancing Translational Sciences (NCATS))
